# Data from PubChem BioAssay (EPA / NIEHS).
# Results filed as inconclusive are left out. The source made the active and inactive calls. Rule for the calls: active = hit-call score of the fitted dose curve at least 0.9, where 1 is the maximum; inconclusive = response in the unintended direction; inactive = score below 0.9.
# Assay: Tanguay_ZF_120hpf_EYE_legacy: (Legacy) Oregon State University Tanguay Lab 120 Hour Post-fertilization zebrafish Assay for Eye Malformation (AID 2283636);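 note: binary presence or absence of eye malformation scored by brightfield in 120 hpf larvae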
# Summary of the method: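 Static waterborne exposure of dechorionated zebrafish embryos (strain Tropical 5D), 6 to 120 hpf, sealed plates at 28C, 0.64% DMSO vehicle. Eye malformation is scored as a binary endpoint, with gain of signal analysed relative to DMSO.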
row,Structure (SMILES),outcome
1,COc1cccc(-c2ccc(/C=C\CN3CCCCCC3)cc2Cl)c1,inactive
2,CC[C@H]1CC[C@H](NCc2cc3c(cc2OC)[C@H]2C[C@H]2C(=O)N3C)[C@H](c2ccccc2)N1,inactive
3,CCCCCCCCO,inactive
4,Fc1ccccc1[C@@H](F)COC1CCC(Nc2ncnc3[nH]ncc23)CC1 (stereo partly specified),inactive
5,CNCc1ccc(NC(=O)c2c[nH]c3c2C(=O)CCC3)cc1,inactive
6,O=c1[nH]c2ccc(S(=O)CCN3CCC(Cc4ccc(F)cc4)CC3)cc2o1 (stereo unspecified),inactive
7,CCN(C(=O)c1cc(C)cc(OC[C@H](C)Nc2ccncc2)c1)C(C)C,inactive
8,CNS(=O)(=O)c1cc(C(=O)N2CCC(CCN3C4CCC3CC(n3c(C)nc5ccccc53)C4)(c3cccc(F)c3)CC2)c(Cl)cc1F (stereo unspecified),inactive
9,CC(C)CCO,inactive
10,CCCCC(CC)COC(=O)CCCCCCCCC(=O)OCC(CC)CCCC (stereo unspecified),inactive
11,CN(C)c1ccc(Cc2ccc(N(C)C)cc2)cc1,inactive
12,CCNc1ccccc1,inactive
13,CCn1nc(Cc2ccccc2)cc1C1CCN(C[C@H]2C[C@H](N(C)[C@@H](C(=O)O)C(C)C)C[C@@H]2c2cccc(F)c2)CC1,inactive
14,CC(C)CCCCCCOC(=O)c1ccc(C(=O)OCCCCCCC(C)C)c(C(=O)OCCCCCCC(C)C)c1,inactive
15,CC(C)=CCC/C(C)=C/CO,inactive
16,O=C(O)CCN(C1(C(=O)NO)CCCC1)S(=O)(=O)c1ccc(Oc2ccc(F)cc2)cc1,inactive
17,Cc1ccc(N)cc1O,inactive
18,CCCC(=O)OCC,inactive
19,CC1=CC(=O)CC(C)(C)C1,inactive
20,CCCCC(CC)COC(=O)c1ccc(C(=O)OCC(CC)CCCC)cc1 (stereo unspecified),inactive
21,COc1ccc2sc(C(=O)Nc3nnn[nH]3)c(OC(C)C)c2c1,inactive
22,Cc1c(-c2cccnc2)c2ccccc2n1CCCCC(=O)O,inactive
23,CCc1cc(SCc2sc(-c3ccc(C(F)(F)F)cc3)nc2CN2CCN(c3ccc(OC)cc3)CC2)ccc1OCC(=O)O,inactive
24,CCOC(=O)COc1ccc2c(c1)CC(NCC(O)c1cccc(Cl)c1)CC2 (stereo unspecified),inactive
25,CCOc1cccc(-n2cc(C(=O)N3CCN(c4cc(C(=O)O)c5ccccc5c4)CC3)nc2-c2ccc(C)cc2)c1,inactive
26,COCCOc1cc2cc(C(=O)NC3CCN(C(C)C)CC3)n(CC(=O)Nc3ccc(Cl)cn3)c2cn1,inactive
